KB-3-1 cytotox: KB-3-1 parental cell cytotoxicity | KB-3-1 viability, CellTiter-Glo ATP luminescence, 72 h | Potency, µM (highest dose often 46.1 µM), most hits filed as cytotoxic | actives 1.4% (n = 400,000) | AID 1347075; note: % is set by controls: 0 for no effect and ±100 for the full control effect; nearly all actives have a fitted effect of over 60% in size
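Using CellTiter-Glo luminescence, growth of non-resistant KB-3-1 adenocarcinoma cells is assessed 72 h after pin-tool compound addition at 37 °C. Normalized responses across the concentration series yield fitted curves.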
SW480 rerep: DNA re-replication induction in SW480 cells; AID 624297; actives 1.8% (n = 340,000); SW480 DNA re-replication, Hoechst DNA content imaging, 48 h; Potency, µM (doses to about 46.1 µM), without a hit: at the top dose re-replication activation, actives largely listed as activators; note: % of control where 0% means no effect; nearly all actives have a fitted effect of over 55% in size
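DNA re-replication was detected as more nuclei of elevated Hoechst intensity after 48 hr exposure to compound (23 nL pinned per well of 250 cells).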
MCF10A rerep: DNA re-replication induction in MCF 10a cells; MCF 10A DNA re-replication, Hoechst nuclear intensity, 48 h; Potency, µM (top dose mostly 46.1 µM), inactives show top-dose activity, positive = re-replication, most hits filed as activators; actives 2.9% (n = 350,000); AID 624296; note: % of control where 0% means no effect; nearly all actives have a fitted effect of over 50% in size
ELG1 repair inh: ELG1-dependent DNA repair inhibition; HEK293T ELG1-luciferase reporter, luminescence, 16 h; DNA damage induced by 5-fluorouridine; actives 2.3% (n = 330,000); AID 504467; Potency, µM (titrated, usually from 46.1 µM), for inactives: top-dose activity change, negative = inhibition, usual class: inhibitors; note: % is set by controls: 0 for no effect and ±100 for the full control effect; nearly all actives have a fitted effect of over 55% in size
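Luminescence from the luciferase reporter, measured 30 min after ONE-Glo reagent at room temperature, was the read-out. Beforehand, 2,000 cells per well were exposed for 16 hr at 37 °C to 5-fluorouridine together with compound or vehicle.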
KB-V1 MDR tox: kills drug-selected multidrug resistant KB-V1 cells | KB-V1 MDR cells viability, CellTiter-Glo, 72 h | Potency, µM (top dose mostly 46.1 µM), hits mostly cytotoxic | actives 3.4% (n = 400,000) | AID 1347076; note: % is set by controls: 0 for no effect and ±100 for the full control effect; nearly all actives have a fitted effect of over 60% in size
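Following 72 h at 37 degrees C with compound, KB-V1 cell viability was read by CellTiter-Glo luminescence, medium being phenol-red-free DMEM plus 10% FBS; concentration-response parameters came from normalized, curve-fitted qHTS data.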
An asterisk follows results filed as active; i = inactive; ? = inconclusive; nt = no result given. Most compounds without a hit are left out; they make up all but 8.1% or so of the library. Calls come from the whole dose curve; as a rule, active = well fitted curve in the direction sought with a large enough effect; inconclusive = small, poorly fitted or top-dose-only effect, or another doubt; inactive = no such curve, though single readings can be large; an effect the other way counts as inactive or inconclusive. Potency is the fitted concentration of half-maximal effect.

SMILES	KB-3-1 cytotox	SW480 rerep	MCF10A rerep	ELG1 repair inh	KB-V1 MDR tox
c1cnc(-c2nnc3n2CCCCC3)cn1	i	?	1.5µM*	6%	i
COc1ccc(/C=C2\SC(=S)N(Cc3cccnc3)C2=O)cc1C	?	-5%	14%	?	?
CCc1nnc(NC(=O)c2cnccn2)s1	i	0%	18µM*	?	i
COc1ccccc1-c1c(-c2ccc(OCC(=O)NN)cc2O)n[nH]c1C(F)(F)F	i	13%	?	-27%	i
CCn1c(CCNC(=O)c2cccs2)nnc1SCC(=O)Nc1nc(-c2ccccc2)cs1	i	-1%	?	23µM*	?
OC(c1cccc(Cl)c1)c1nc(-c2cnc3ccccc3c2)cs1 (stereo unspecified)	i	nt	nt	nt	i
Cc1onc(-c2ccccc2)c1C(=O)OCCOc1ccccc1F	i	9%	15%	6%	?
CCc1ccc(NC(=O)COC(=O)C2(c3ccc(Cl)cc3)CCCC2)cc1	?	?	14%	-12%	18µM*
COC(=O)C[C@@H]1C=C[C@@H](NS(=O)(=O)c2ccccc2OC)[C@@H](CO)O1	i	nt	nt	nt	i
CSc1ccc(/C=C/C(=O)c2ccc(NC(=O)Cc3ccccc3)cc2)cc1	i	18µM*	?	5%	?
O=S(=O)(c1ccc(NC(=S)NN=Cc2ccccc2O)cc1)N1CCCCC1	i	?	15%	nt	7.3µM*
Nc1c(C(=O)Nc2nc3ccccc3s2)sc2nc(-c3cccs3)ccc12	8.2µM*	?	4.1µM*	?	i
Clc1cncc(Cl)c1N/N=C/c1ccncc1	i	-3%	17%	?	?
COc1ccc2c(c1)O[C@H](c1ccc3c(c1)OCO3)[C@@H](O)C2=O	?	?	12%	?	i
CC(C)C(=O)OCC(=O)[C@@]12OC(C3CCCCC3)O[C@@H]1CC1C3CCC4=CC(=O)C=C[C@]4(C)C3[C@@H](O)C[C@@]12C (stereo partly specified)	nt	12µM*	?	nt	nt
COc1ccc(/C=N/NC(=O)c2nnn(-c3nonc3N)c2-c2cccc(OC)c2)cc1	?	-12%	1%	3%	i
COc1ccc(OC)c(NC(=O)c2cccc(N3C(=O)C4C5C=CC(C6CC56)C4C3=O)c2)c1 (stereo unspecified)	i	-10%	24%	?	?
CC(C)OC(=O)CSc1nnc(-c2cccnc2)n1Cc1ccccc1	i	0%	0%	9%	21µM*
CCCC1(C(=O)OCC)NC(c2ccc(OC)cc2OC)C2C(=O)N(c3ccccc3)C(=O)C21 (stereo unspecified)	i	-7%	0%	12µM*	?
O=C(COC(=O)c1ccc(O)cc1)c1ccc(S(=O)(=O)N2CCCCC2)cc1	i	-5%	9%	-8%	i
COc1ccc(/C=c2/sc3n(c2=O)C(c2ccccc2OC)C2=C(N=3)c3ccccc3CC2)cc1O (stereo unspecified)	?	5.2µM*	18µM*	?	?
CCCS(=O)(=O)NC(=O)C1(C)CCN(C(=O)c2ccc(C#N)cc2)C1 (stereo unspecified)	i	nt	nt	nt	i
COc1cc(C(=O)c2cc3c(cc2C)OCO3)cc(OC)c1OC	0.16µM*	nt	nt	nt	0.41µM*
Cc1ccc(N=C2NC(=O)/C(=C\c3cccs3)S2)cc1C	i	?	?	?	i
Oc1[nH]c2c(Cl)cc(Cl)cc2c1N=NC(=S)NCC1CCCO1 (stereo unspecified)	5.8µM*	3%	17%	?	?
SMILES	KB-3-1 cytotox	SW480 rerep	MCF10A rerep	ELG1 repair inh	KB-V1 MDR tox
Cc1cc(=O)oc2cc(OCC(=O)N3CCN(C(=O)C4COc5ccccc5O4)CC3)c(Cl)cc12 (stereo unspecified)	i	3%	8%	?	i
O=C(Cc1cccs1)Nc1nnc(CCc2ccccc2)s1	i	-1%	0%	6%	18µM*
N#Cc1cn(-c2ccccc2)nc1-c1ccc2c(c1)OCCO2	i	-3%	10µM*	?	i
Cc1ccc(S(=O)(=O)Nc2cc(C)cc(CCNC=O)c2C)cc1	i	1%	-3%	nt	18µM*
Cc1ccc(NS(=O)(=O)c2cccc(C(=O)N3CCCCC3)c2)cc1	i	-1%	23%	-32%	12µM*
O=C1C=C(Nc2ccc(F)cc2)c2ccccc2C1=O	?	9.2µM*	?	?	21µM*
Cc1ccc(N2CC(C(=O)Nc3cccc(C(=O)NC4CC4)c3)CC2=O)cc1 (stereo unspecified)	i	1%	-11%	-6%	?
CN1CCN(C2Cc3ccccc3Sc3cc(C(F)(F)F)ccc32)CC1 (stereo unspecified)	i	?	?	nt	i
COc1ccc(CC2S/C(=N/N=C/c3ccccc3O)NC2=O)cc1 (stereo unspecified)	?	2.9µM*	23µM*	?	i
Cc1noc(Cn2c(=O)c3ccccc3n(CC(=O)Nc3cccc(Cl)c3C)c2=O)n1	i	nt	nt	nt	i
NC(=O)c1ccccc1OCC(=O)N1CCc2ccccc2C1	i	10µM*	2%	-2%	?
CCOC(=O)c1cccc(NS(=O)(=O)c2cc(Br)cc3c2N(C(=O)C2CC2)CC3)c1	21µM*	nt	nt	nt	i
O=C(Nc1ccccc1)c1ccc(-n2nncc2-c2ccccc2)cc1	i	nt	nt	nt	i
COC(=O)c1ccc(CN(c2ccc(C(=O)O)c(O)c2)S(=O)(=O)c2ccc(Cl)c([N+](=O)[O-])c2)cc1	i	-1%	3.7µM*	-3%	i
COc1ccc(C)cc1NC(=O)C1CCCN1S(=O)(=O)c1ccccc1F (stereo unspecified)	i	3%	1%	?	i
COC(=O)c1cccc(NS(=O)(=O)c2cccs2)c1C	i	0%	-3%	nt	i
CC(C)(C)c1ccc(NC(=O)N2CCCN(c3ccc([N+](=O)[O-])cn3)CC2)cc1	?	2%	-13%	?	10µM*
COc1ccc(C2(O)CC3CCC(C2)N3c2cc(C)nc(-c3ccccc3)n2)cc1 (stereo unspecified)	i	3%	-1%	18µM*	?
COc1ccc(C(=O)COC(=O)C(CCCCN2C(=O)C3C4C=CC(C4)C3C2=O)N2C(=O)C3C4C=CC(C4)C3C2=O)cc1 (stereo unspecified)	i	4%	11%	5.8µM*	?
O=C(O)[C@H](Cc1ccccc1)NC(=O)N1CCN(c2ccccc2)CC1	?	-14%	24%	-1%	i
CC(NC(=O)COC(=O)C1CCCCC1)c1ccccc1 (stereo unspecified)	nt	-2%	-31%	4%	nt
CCN(CCCCN1C(=O)c2ccccc2C1=O)c1ccc2c(c1)C(=O)N(C)C2=O	i	10%	?	16µM*	i

Bioassay records as filed in PubChem BioAssay.
